# Out of some 57,000 sequences screened, about 4,000 (7%) were called active. Rule as the data show it: active = GI50 up to about 1.1 µM and inactive = higher. Only a sample is shown. Potency and affinity values are given separately.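 Following 48 hours of exposure in 96-well plates, responses at five concentrations were used to interpolate endpoints linearly. GI50 = concentration required for 50% inhibition of growth.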
# Tested on: M14
# Assay: NCI tumour cell line growth inhibition, 48 h
row,Substance,GI50
1,"mu-(1,7-nanodiamine-N,N')bis-(cis-aminedichloroplatimum (II)), CHEMBL2146215",7.78 µM
2,"cis-Bis[[(trimethylsilyl)methyl]amino]tetrachloroplatinum(IV), CHEMBL2146191",3.5 µM
3,"[Bis(aminomethyl)dimethylsilane]dichloroplatinum (II), CHEMBL2146201",22.9 µM
4,"[Bis(aminomethyl)diethylsilane]tetrachloroplatinum(IV), CHEMBL2146203",1.38 µM
5,"[Bis(aminomethyl)tetramethylenesilane]dichloropaltinum(II), CHEMBL2146205",13.5 µM
6,"[Bis(aminomethyl)ethylmethylsilane]tetrachloroplatinum(IV), CHEMBL2146192",2.68 µM
7,"[Bis(aminomethyl)tetramethylenesilane]tetrachloropaltinum(IV), CHEMBL2146189",6.11 µM
8,"CISPLATIN, CHEMBL11359",1.95 µM
9,"[Bis(aminomethyl)dimethylsilane]tetrachloroplatinum(IV), CHEMBL2146190",7.45 µM
10,"[Bis(aminomethyl)pentamethylenesilane]tetrachloropaltinum(IV), CHEMBL2146204",2.13 µM
11,"[Bis(aminomethyl)pentamethylenesilane]dichloropaltinum(II), CHEMBL2146202",1.92 µM
